# Publication PMC6451091, “NextPBM: a platform to study cell-specific transcription factor binding and cooperativity”
# Whole data set: some 3,700 sequences, median “z-score” near 4, cut for the highest 2% near 8.4. The sample holds the highest values, similar sequences and a random draw of the others, so the mix is not that of the screen.
# Key:
# PU.1 (IVT) [1] = molecular target: PU.1 (IVT) (UniProt P17947 1-270); assay: protein-binding microarray (PBM); 20 mM HEPES pH 7.9, 100 mM NaCl, 1 mM DTT, 0.2 mg/mL BSA, 0.02% Triton X-100, 2% milk, 0.4 mg/mL salmon testes DNA; 1 h; temperature not stated; high values mean tight binding; details: dsDNA, one strand shown
# Outline: (§1)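 Untagged full-length PU.1 was produced by coupled human in vitro transcription/translation and incubated for 1 h on custom double-stranded DNA microarrays in HEPES pH 7.9 containing 100 mM NaCl, 2% milk and salmon testes DNA. Each array carried 20-bp genomic sites and single-nucleotide variants, with 10 probes per site (5 per orientation). Bound protein was detected with anti-PU.1 followed by a fluorescent secondary antibody. Binding values are z-scores calculated from scanned fluorescence after linear-regression normalisation.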
# PU.1 (IVT) [2] = molecular target: PU.1 (IVT) (UniProt P17947 1-270); assay: as above; details: dsDNA, one strand shown; remark: listed apart in the source
# Outline: as §1
Sequence,binding signal (PU.1 (IVT) [1]) [z-score],binding signal (PU.1 (IVT) [2]) [z-score]
GCCTAGCACAAAAAGAGGAAGTCAAACTAGTGCTAGGTCTTGATTCGCTTGACGCTGCTG,8.48,
GCCTAGCACAAAAAGAGGAAGTCAAACAAGTGCTAGGTCTTGATTCGCTTGACGCTGCTG,8.71,
GCCTAGCACGAAAAGAGGAAGTCAAACGAGTGCTAGGTCTTGATTCGCTTGACGCTGCTG,8.02,
GCCTAGCACAAAAAGAGGAAGGGAAACTAGTGCTAGGTCTTGATTCGCTTGACGCTGCTG,5.12,
GCCTAGCACAAAAACAGGAAGTCAAAGGAGTGCTAGGTCTTGATTCGCTTGACGCTGCTG,7.11,
GCCTAGCACAGAAAGAGGAAGTCAAAACAGTGCTAGGTCTTGATTCGCTTGACGCTGCTG,7.68,
GCCTAGCACAAAAAGAGGAAGAGAAACTAGTGCTAGGTCTTGATTCGCTTGACGCTGCTG,5.79,
GCCTAGCACGGAAAGAGGAAGTCAAACTAGTGCTAGGTCTTGATTCGCTTGACGCTGCTG,7.68,
GCCTAGCACGAAAAGAGGAAGTCAAACTAGTGCTAGGTCTTGATTCGCTTGACGCTGCTG,8.35,
GCCTAGCACAAAAAAAGGAAGTCCTTGTGGTGCTAGGTCTTGATTCGCTTGACGCTGCTG,,6.48
GCCTAGCACTTGGTCAGGAAGTGAAACTGGTGCTAGGTCTTGATTCGCTTGACGCTGCTG,,1.38
GCCTAGCACAGAAAGAGGAAGTCACAAGGGTGCTAGGTCTTGATTCGCTTGACGCTGCTG,7.68,
GCCTAGCACGAAAGAGGGAAGTGAAAGTCGTGCTAGGTCTTGATTCGCTTGACGCTGCTG,,5.25
GCCTAGCACGATATGAGGAACTGAAAGCTGTGCTAGGTCTTGATTCGCTTGACGCTGCTG,,4.06
GCCTAGCACAATAAAGGGAAGTGACTGCTGTGCTAGGTCTTGATTCGCTTGACGCTGCTG,,5.43
GCCTAGCACAAAAAAAGGAACGGGCTAGAGTGCTAGGTCTTGATTCGCTTGACGCTGCTG,1.48,
GCCTAGCACAAAAAGAGGAAATGAAAAGAGTGCTAGGTCTTGATTCGCTTGACGCTGCTG,,6.67
GCCTAGCACAGAAAGAGGAACTGACTGACGTGCTAGGTCTTGATTCGCTTGACGCTGCTG,,6.61
GCCTAGCACTGAAAAGGGAAGTGAGGAAGGTGCTAGGTCTTGATTCGCTTGACGCTGCTG,,5.34
GCCTAGCACAAAAAGAGGAAGTAAAAGACGTGCTAGGTCTTGATTCGCTTGACGCTGCTG,8.93,
GCCTAGCACAAAAAAAGGAAGTGGTAAACGTGCTAGGTCTTGATTCGCTTGACGCTGCTG,,6.51
GCCTAGCACAAAAAGAGGAAGGGAGTAGAGTGCTAGGTCTTGATTCGCTTGACGCTGCTG,,4.77
GCCTAGCACGAGAAGAGGAAGTAGAACAAGTGCTAGGTCTTGATTCGCTTGACGCTGCTG,,6.62

Sequence,binding signal (PU.1 (IVT) [1]) [z-score],binding signal (PU.1 (IVT) [2]) [z-score]
GCCTAGCACAAAAAGAGGAAGTAGAGAACGTGCTAGGTCTTGATTCGCTTGACGCTGCTG,8.97,
GCCTAGCACACGAAGAGGAAGTAAAAGGCGTGCTAGGTCTTGATTCGCTTGACGCTGCTG,,6.54
GCCTAGCACCGAAAGGGGATGTGCTAAACGTGCTAGGTCTTGATTCGCTTGACGCTGCTG,,1.8
GCCTAGCACTATATAGGGAAGTGGGATTCGTGCTAGGTCTTGATTCGCTTGACGCTGCTG,,4.85
GCCTAGCACTAAATGAGGAAGTGACAGCTGTGCTAGGTCTTGATTCGCTTGACGCTGCTG,7.57,
GCCTAGCACAATGGCAGGAAGTGAAATCAGTGCTAGGTCTTGATTCGCTTGACGCTGCTG,2.15,
GCCTAGCACCGAAAGGGGAAGTGCTAAAAGTGCTAGGTCTTGATTCGCTTGACGCTGCTG,6.97,
GCCTAGCACGAAAGGAGGAAGTGGAGGGTGTGCTAGGTCTTGATTCGCTTGACGCTGCTG,,5.92
GCCTAGCACCAAAAGCGGAAGTGGTGCCTGTGCTAGGTCTTGATTCGCTTGACGCTGCTG,8.56,
GCCTAGCACGAAAAGCGGAAGTGGTGTGGGTGCTAGGTCTTGATTCGCTTGACGCTGCTG,8.61,
GCCTAGCACCAAAAAGGGAAGTGGAAGCTGTGCTAGGTCTTGATTCGCTTGACGCTGCTG,,6.2
GCCTAGCACGAAAAGGGGAAGTGCTGGGGGTGCTAGGTCTTGATTCGCTTGACGCTGCTG,7.77,
GCCTAGCACCAAAAAAGGAAGTGGCTGTGGTGCTAGGTCTTGATTCGCTTGACGCTGCTG,5.51,
GCCTAGCACAAAAAAAGGAAAGGAAAGTAGTGCTAGGTCTTGATTCGCTTGACGCTGCTG,1.27,
GCCTAGCACAAAATGAGGAAGTGTGATTAGTGCTAGGTCTTGATTCGCTTGACGCTGCTG,7.8,
GCCTAGCACAAAATGAGGAAGTAATTCCTGTGCTAGGTCTTGATTCGCTTGACGCTGCTG,8.66,
GCCTAGCACAAAAGGAGGAAGTTGGTTGGGTGCTAGGTCTTGATTCGCTTGACGCTGCTG,7.62,
GCCTAGCACAAAATGAGGAAGTGCATTGAGTGCTAGGTCTTGATTCGCTTGACGCTGCTG,8.07,
GCCTAGCACAAAATGAGGAACTGCTGTCTGTGCTAGGTCTTGATTCGCTTGACGCTGCTG,6.9,
GCCTAGCACAAAATGAGGAAGTGCTTCTAGTGCTAGGTCTTGATTCGCTTGACGCTGCTG,8.37,
GCCTAGCACAAAATGAGGAAGTACCCTCTGTGCTAGGTCTTGATTCGCTTGACGCTGCTG,8.28,
GCCTAGCACAAAATGAGGAAGTGACTTTGGTGCTAGGTCTTGATTCGCTTGACGCTGCTG,8.87,
GCCTAGCACAAATAGAGGAAGTGGAATGGGTGCTAGGTCTTGATTCGCTTGACGCTGCTG,7.2,

Sequence,binding signal (PU.1 (IVT) [1]) [z-score],binding signal (PU.1 (IVT) [2]) [z-score]
GCCTAGCACAAAATGAGGAAGTTGGATGGGTGCTAGGTCTTGATTCGCTTGACGCTGCTG,8.35,
GCCTAGCACAAAATGAGGAAGTGAGCTAAGTGCTAGGTCTTGATTCGCTTGACGCTGCTG,7.94,
GCCTAGCACAAAATGAGGAAGTGAACAAAGTGCTAGGTCTTGATTCGCTTGACGCTGCTG,8.02,
GCCTAGCACACAATGAGGAAGTGCTGGCCGTGCTAGGTCTTGATTCGCTTGACGCTGCTG,,6.19
GCCTAGCACTAAAGGAGGAATTGAAACCAGTGCTAGGTCTTGATTCGCTTGACGCTGCTG,1.22,
GCCTAGCACGCCAGGAGGAAGTGGAAATGGTGCTAGGTCTTGATTCGCTTGACGCTGCTG,4.22,
GCCTAGCACGACAAGAGGAAGTGCAAGATGTGCTAGGTCTTGATTCGCTTGACGCTGCTG,4.87,
GCCTAGCACATATGGAGGAAGTGGAACCCGTGCTAGGTCTTGATTCGCTTGACGCTGCTG,3.92,
GCCTAGCACCTGCCAGGGAAGTGTAAGCAGTGCTAGGTCTTGATTCGCTTGACGCTGCTG,,0.66
GCCTAGCACAAAAAGAAGAAGTGGGGCTTGTGCTAGGTCTTGATTCGCTTGACGCTGCTG,,4.26
GCCTAGCACTGAAAGGGGAAGTCTTTTTAGTGCTAGGTCTTGATTCGCTTGACGCTGCTG,6.55,
GCCTAGCACAAAATGAGGAAGTGGAAGGGGTGCTAGGTCTTGATTCGCTTGACGCTGCTG,8.15,
GCCTAGCACAAAATGAGGAAGTGGCTTTGGTGCTAGGTCTTGATTCGCTTGACGCTGCTG,8.37,
GCCTAGCACAAAATGAGGAAGTGCTGGCAGTGCTAGGTCTTGATTCGCTTGACGCTGCTG,8.14,
GCCTAGCACTAAATGAGGAAGTGTGCTGTGTGCTAGGTCTTGATTCGCTTGACGCTGCTG,7.74,
GCCTAGCACAAGATGAGGAAGTGAGTGTAGTGCTAGGTCTTGATTCGCTTGACGCTGCTG,,6.13
GCCTAGCACGAAAAGAGGAAGTGTGAGACGTGCTAGGTCTTGATTCGCTTGACGCTGCTG,7.97,
GCCTAGCACAAAAAAAGGAAGTGGACCGTGTGCTAGGTCTTGATTCGCTTGACGCTGCTG,,6.55
GCCTAGCACGAAAAGAGGAAGTGTGAGATGTGCTAGGTCTTGATTCGCTTGACGCTGCTG,8.2,
GCCTAGCACAAAAAGAGGAAGTCAGTTTGGTGCTAGGTCTTGATTCGCTTGACGCTGCTG,8.4,
GCCTAGCACAAAAAGAGGAAGTGATGACCGTGCTAGGTCTTGATTCGCTTGACGCTGCTG,8.84,
GCCTAGCACGAAAAGAGGAAGTGAGATGTGTGCTAGGTCTTGATTCGCTTGACGCTGCTG,8.73,
GCCTAGCACAAAAAGAGGAAGTCTGGTGTGTGCTAGGTCTTGATTCGCTTGACGCTGCTG,8.02,

Sequence,binding signal (PU.1 (IVT) [1]) [z-score],binding signal (PU.1 (IVT) [2]) [z-score]
GCCTAGCACAAAGAGAGGAAGTACAGTTTGTGCTAGGTCTTGATTCGCTTGACGCTGCTG,5.35,
GCCTAGCACAAAAAAAGGAAGTGATAGCCGTGCTAGGTCTTGATTCGCTTGACGCTGCTG,,6.5
GCCTAGCACAAGAAGAGGAAGTGAGTGCTGTGCTAGGTCTTGATTCGCTTGACGCTGCTG,7.09,
GCCTAGCACAAAAAGAGGAAGTGATGAGTGTGCTAGGTCTTGATTCGCTTGACGCTGCTG,8.92,
GCCTAGCACTTAATGAGGAAGTGCTGTCAGTGCTAGGTCTTGATTCGCTTGACGCTGCTG,6.5,
GCCTAGCACTAGATGAGGAAGTACTGTGCGTGCTAGGTCTTGATTCGCTTGACGCTGCTG,,6.57
GCCTAGCACTTTAACAGGAAGTGAAACCAGTGCTAGGTCTTGATTCGCTTGACGCTGCTG,,4.61
GCCTAGCACCAAAAAGGGAAGTGGGTTGAGTGCTAGGTCTTGATTCGCTTGACGCTGCTG,7.02,
GCCTAGCACTGAAACAGGAAGTGAGACCAGTGCTAGGTCTTGATTCGCTTGACGCTGCTG,6.68,
GCCTAGCACGGAATAGGGAAGTGAAACTGGTGCTAGGTCTTGATTCGCTTGACGCTGCTG,,6.68
GCCTAGCACGAAAAGGGGAACTGAAACTAGTGCTAGGTCTTGATTCGCTTGACGCTGCTG,6.15,
GCCTAGCACAAAAGGAGGAAGTGGGGGGAGTGCTAGGTCTTGATTCGCTTGACGCTGCTG,,6.01
GCCTAGCACAAAAAGAGGAAGTGGGGGAGGTGCTAGGTCTTGATTCGCTTGACGCTGCTG,8.59,
GCCTAGCACAAAAAAAGGAAGTGAGAGCTGTGCTAGGTCTTGATTCGCTTGACGCTGCTG,,6.29
GCCTAGCACAAAGAAAGGAAGTGGCCTGTGTGCTAGGTCTTGATTCGCTTGACGCTGCTG,2.71,
GCCTAGCACAAAAGGAGGAAGTGATCCCTGTGCTAGGTCTTGATTCGCTTGACGCTGCTG,6.77,
GCCTAGCACAAAAAGAGGAAGTGAGCTTAGTGCTAGGTCTTGATTCGCTTGACGCTGCTG,8.51,
GCCTAGCACAAAAAGAGGAAGAGGAGGAGGTGCTAGGTCTTGATTCGCTTGACGCTGCTG,,5.1
GCCTAGCACAAAAAGAGGAAGTGCACAAGGTGCTAGGTCTTGATTCGCTTGACGCTGCTG,8.64,
GCCTAGCACAAAAAGAGGAAGTGCCCTGTGTGCTAGGTCTTGATTCGCTTGACGCTGCTG,8.56,
GCCTAGCACAAAAAAGAGAAGTGGGGGAAGTGCTAGGTCTTGATTCGCTTGACGCTGCTG,5.77,
GCCTAGCACAAAAAGAGGAAGGGGAAGAAGTGCTAGGTCTTGATTCGCTTGACGCTGCTG,,6.26
GCCTAGCACAAAAGGAGGAAGTGAAAGTAGTGCTAGGTCTTGATTCGCTTGACGCTGCTG,6.69,
